Among the data in a collection of fitness landscapes (doi:10.1126/science.1257360) are enrichment ratio values, retold here.

The full ranking holds about 140,000 sequences; the median of “enrichment ratio after two sorts for PhoP signalling” is about 0, and the highest 2% start at about 11. This is one part of a sample in which the highest values are shown more often than they occur. Some results are limits rather than exact numbers.

Sequences and labels used below:
B1: PhoQ; a variant is named by its letters at X, in order, P23837 (parent)
chain: MKKLLRLFFPLSLRVRFLLATAAVVLVLSLAYGMVALIGYSVSFDKTTFRLLRGESNLFYTLAKWENNKLHVELPENIDKQSPTMTLIYDENGQLLWAQRDVPWLMKMIQPDWLKSNGFHEIEADVNDTSLLLSGDHSIQQQLQEVREDDDDAEMTHSVAVNVYPATSRMPKLTIVVVDTIPVELKSSYMVWSWFIYVLSANLLLVIPLLWVAAWWSLRPIEALAKEVRELEEHNRELLNPATTRELTSLVRNLNRLLKSERERYDKYRTTLTDLTHSLKTPLXXLQXXLRSLRSEKMSVSDAEPVMLEQISRISQQIGYYLHRASMRGGTLLSRELHPVAPLLDNLTSALNKVYQRKGVNISLDISPEISFVGEQNDFVEVMGNVLDNACKYCLEFVEISARQTDEHLYIVVEDDGPGIPLSKREVIFDRGQRVDTLRPGQGVGLAVAREITEQYEGKIVAGESMLGGARMEVIFGRQHSAPKDE

This assay covers variants of B1. The assay is described as follows: enrichment ratio after two sorts for PhoP signalling (ratio (wild type AVST 3.29)); higher = more functional. To be noted: with PhoP (E. coli).
PKQD: the enrichment ratio is not above 0.25. As for LTKR, the figure is not above 0.25; as for HYAP, not above 0.25; as for TSLC, 18.4. The figure for KSLC is not above 0.25. On to MMLC, for which the enrichment ratio is not above 0.25. In the case of PNER, the enrichment ratio is not above 0.25. As to RFQL, the enrichment ratio was not above 0.25. As for KKAF, the figure is not above 0.25; as for KYAF, not above 0.25. As for AKAF, the figure is 5.84; as for SQAF, 3.99. In the case of SIAF, the enrichment ratio was 15.1.

As to AIAF, the enrichment ratio was found to be 12.4. The figure for GPRN is not above 0.25; for NCRE it is not above 0.25; for DCLW it is not above 0.25. The figure for PYCA is not above 0.25; for HYKI it is not above 0.25; for YMVL it is not above 0.25.

Regarding DVFV, the enrichment ratio was not above 0.25. As for GYCS, the figure is not above 0.25; as for GGCI, 0.663. TGCS: the enrichment ratio is 13. On to NGCS, for which the enrichment ratio was not above 0.25. As for GGCS, the figure is 13.1; as for RGCS, 0.323; as for SLCL, 11.2. Consider MTCI, for which the enrichment ratio was not above 0.25. As for GTCL, the figure is 9.42; as for MTRL, not above 0.25; as for LTCL, not above 0.25.

With MTCL, the enrichment ratio worked out at 12.8.

Turning to STCL, the enrichment ratio was found to be 15.7.

Take ITCL: the enrichment ratio was not above 0.25. As for TTCL, the figure is 18.5; as for WLCL, not above 0.25; as for YTCL, 5.77.

For the variant PLCL, the enrichment ratio is not above 0.25.

On to GTAR, for which the enrichment ratio is not above 0.25. Turning to FHNH, the enrichment ratio is not above 0.25.

As to YRKS, the enrichment ratio was not above 0.25. The figure for GQTP is not above 0.25; for THVR it is not above 0.25; for MGQG it is not above 0.25. Turning to EIWF, the enrichment ratio was not above 0.25.

As for RYFG, the enrichment ratio was not above 0.25. The figure for GLNL is not above 0.25; for GLEL it is not above 0.25.

On to GLCL, for which the enrichment ratio stood at 13.5. Consider MTME, for which the enrichment ratio was not above 0.25.

In the case of IMWI, the enrichment ratio was not above 0.25.

Consider AIST, for which the enrichment ratio amounted to 6.85.

As for RGST, the enrichment ratio was not above 0.25. Consider AGST, for which the enrichment ratio is 14.8. As for NGST, the figure is not above 0.25. For the variant SMST, the enrichment ratio came to 13.1. As for NIST, the figure is not above 0.25.

As to AHST, the enrichment ratio is not above 0.25. For the variant TGST, the enrichment ratio was 15.2. Regarding TIST, the enrichment ratio worked out at 12.7.

Take ADST: the enrichment ratio was not above 0.25. As for SMNT, the enrichment ratio is not above 0.25.

KMST: the enrichment ratio was not above 0.25. With RSCK, the enrichment ratio was not above 0.25. As for DWGV, the figure is not above 0.25; as for FMYR, not above 0.25. The figure for FQIQ is not above 0.25; for MCFN it is 4.25. As for NMST, the figure is not above 0.25; as for DMST, not above 0.25. In the case of AMST, the enrichment ratio turned out to be 12.2. For the variant AKST, the enrichment ratio amounted to 6.32. Consider HKST, for which the enrichment ratio was not above 0.25. The figure for TKST is 15.4; for YFCR it is 0.754; for YQIY it is not above 0.25. As for WDCT, the figure is not above 0.25. As for TGCY, the enrichment ratio came out at 8.48. On to GGCY, for which the enrichment ratio was 16.1.

As to QRCY, the enrichment ratio is not above 0.25. The figure for RGCY is not above 0.25.

MGWY: the enrichment ratio was found to be 4.8. MGCY: the enrichment ratio was 29.2. As to QHTT, the enrichment ratio is not above 0.25. The figure for KNTT is not above 0.25. On to ERTE, for which the enrichment ratio was not above 0.25. As for QKMV, the figure is not above 0.25; as for TYTC, not above 0.25; as for KMSG, not above 0.25. With DMSG, the enrichment ratio was not above 0.25. Regarding NMSN, the enrichment ratio is not above 0.25. The figure for TMSG is 24.1; for MMSN it is not above 0.25; for TMSN it is 12.5. The figure for PCVI is not above 0.25.

As to GRTV, the enrichment ratio was not above 0.25. The figure for NESS is not above 0.25. Consider FFSS, for which the enrichment ratio is not above 0.25. With QESS, the enrichment ratio is 19.7. QDSS: the enrichment ratio was not above 0.25. With TESS, the enrichment ratio was determined as 15. As for MESS, the figure is 5.15. The figure for FVSS is not above 0.25; for QGSS it is 14.4. For QRSS, the enrichment ratio was not above 0.25. The figure for IMKM is not above 0.25; for LFRM it is not above 0.25; for TWVL it is not above 0.25.

Take WRGV: the enrichment ratio was not above 0.25. Regarding KLPK, the enrichment ratio was not above 0.25. Take EIYQ: the enrichment ratio was not above 0.25. As to MECF, the enrichment ratio is not above 0.25. As to SRCF, the enrichment ratio is not above 0.25. In the case of KCCF, the enrichment ratio was not above 0.25.

For SCCF, the enrichment ratio was found to be 13.7.

Consider SECF, for which the enrichment ratio turned out to be 13.9. Regarding MCCF, the enrichment ratio was found to be 4.87. As for STCF, the figure is 15.9. As to SNCF, the enrichment ratio was 4.82. As for YTCF, the figure is 2.21. As for NECF, the figure is not above 0.25. The figure for CTCF is not above 0.25; for SQCF it is 11.4; for PQGD it is not above 0.25. In the case of YMHS, the enrichment ratio is not above 0.25. As for GKRI, the figure is not above 0.25; as for SAIV, 3.88. As for ERRA, the enrichment ratio was not above 0.25. As for LTCF, the figure is not above 0.25. The figure for TTCF is 17.7. The figure for MTCF is 1.4; for IHTH it is not above 0.25; for LQWA it is not above 0.25. Consider TAME, for which the enrichment ratio was 15.7. Consider KAMY, for which the enrichment ratio is not above 0.25. As for TAMY, the figure is 17.4; as for TAIE, not above 0.25. The figure for NAMY is not above 0.25; for KAME it is not above 0.25; for RLHS it is not above 0.25.

In the case of THTF, the enrichment ratio was 0.991. As for SFPM, the figure is not above 0.25; as for RSPG, not above 0.25; as for NAHL, not above 0.25. The figure for KSHL is not above 0.25; for QAHL it is 16.7. The figure for YAHL is not above 0.25. In the case of KAHL, the enrichment ratio is not above 0.25. Consider TAHL, for which the enrichment ratio was 17.4. On to QGHL, for which the enrichment ratio turned out to be 18.3.

THHL: the enrichment ratio was determined as 2.02. For the variant QTHL, the enrichment ratio worked out at 4.03. As for IAHL, the figure is not above 0.25; as for QSHL, 13.5. The figure for FFHL is not above 0.25.
